ADAM10 inh – inhibits human ADAM10; recombinant ADAM10, EDANS/DABCYL FRET peptide cleavage, 3 h; inhibition, % at 7 µM; actives 0.62% (n = 370,000); AID 720582;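 active means inhibition above a per-campaign cutoff equal to the mean of compounds falling between control-based bounds plus 3 SD, cut at about 20% in these data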;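 further: 0% = DMSO wells while the 100% control is not disclosed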
Target sequence (O14672 214-748 limits assumed): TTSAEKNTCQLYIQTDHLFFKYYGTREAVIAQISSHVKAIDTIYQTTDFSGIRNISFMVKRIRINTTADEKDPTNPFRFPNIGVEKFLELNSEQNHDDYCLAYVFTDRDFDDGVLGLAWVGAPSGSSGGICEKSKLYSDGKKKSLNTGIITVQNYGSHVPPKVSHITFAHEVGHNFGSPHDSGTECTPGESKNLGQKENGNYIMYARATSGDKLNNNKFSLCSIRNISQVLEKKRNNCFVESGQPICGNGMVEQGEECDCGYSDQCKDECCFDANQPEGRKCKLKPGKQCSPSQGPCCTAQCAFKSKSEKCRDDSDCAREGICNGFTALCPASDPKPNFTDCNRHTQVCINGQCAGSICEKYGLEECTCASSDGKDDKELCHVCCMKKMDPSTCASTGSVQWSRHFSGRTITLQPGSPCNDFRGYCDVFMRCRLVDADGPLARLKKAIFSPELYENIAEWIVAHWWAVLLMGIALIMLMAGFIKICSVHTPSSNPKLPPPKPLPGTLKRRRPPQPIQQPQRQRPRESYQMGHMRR
rCAG RNA binder – r(CAG) repeat RNA binding | TO-PRO-1 dye displacement fluorescence | inhibition, % at 3 µM | actives 1.3% (n = 370,000);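 active means inhibition above the plate cutoff, the mean of all test compounds on that plate plus 3 SD, cut at about 35% in these data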;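 further: 0% = DMSO alone and 100% = 100 µM mitoxantrone as full dye displacement; higher means more dye released from RNA so lower well fluorescence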
proKLK7 act – activates the human kallikrein-7 zymogen; activation, % at 7 µM; P49862; purified proKLK7, EDANS-DABCYL substrate fluorescence; 100% is mature enzyme control, 0% vehicle; actives 0.9% (n = 370,000);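 active means activation above the mean of all tested compounds plus 3 SD, computed per campaign excluding outliers beyond control limits, cut at about 13% in these data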
ADAM17 inh – inhibits human ADAM17 | actives 0.83% (n = 370,000) | recombinant ADAM17, EDANS/DABCYL FRET peptide cleavage | AID 720648 | P78536 | inhibition, % at 6.95 µM;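 active means inhibition above the mean of compounds lying between control limits plus 3 SD, set per campaign, cut at about 8.5% in these data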;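 further: 0% = DMSO-only wells as the low control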
AHR act – activates the human aryl hydrocarbon receptor | P35869 | AHR-responsive luciferase reporter cells, luminescence | activation, % at 5 µM | actives 2.5% (n = 320,000) | AID 2796; in the data active means activation above about 47%;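 further: 0% = vehicle wells and 100% = reference agonist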
NR3A LBD binder – NR3A (human) ligand-binding domain modulation. NR3A LBD differential scanning fluorimetry, Tm shift; 0% = protein alone, 100% = glycine-bound protein. Tm shift relative to glycine control, % at 25 µM. actives 2.5% (n = 340,000). AID 1259313;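 active means melting temperature shift of at least 10% of the positive control shift, at one fixed dose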
ADAM10 ctr – inhibits human ADAM10 in ADAM17 exosite counter-screen. shares compounds with ADAM17 inh. recombinant ADAM10, EDANS/DABCYL FRET peptide cleavage, 3 h. inhibition, % at 6.95 µM. actives 47% (n = 2,900);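 active means mean inhibition over the triplicate runs exceeds the activity threshold set in the earlier primary screen, cut at about 20% in these data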;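 further: 0% = DMSO wells and 100% = marimastat wells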
ADAM17 confirm – confirmation of inhibitors of human ADAM17. recombinant ADAM17, EDANS/DABCYL QFRET peptide cleavage. inhibition, % at 6.95 µM. actives 65% (n = 2,900). shares compounds with ADAM17 inh. AID 743257;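 active means mean inhibition across replicates above the hit cutoff set in the primary screen, cut at about 8.5% in these data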;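 further: 0% = DMSO wells and 100% = marimastat wells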
The depositor's hits bear a star; nt = no result given. The list is not random: actives were taken first. Their share in the collection is about 7%.

SMILES	ADAM10 inh	rCAG RNA binder	proKLK7 act	ADAM17 inh	AHR act	NR3A LBD binder	ADAM10 ctr	ADAM17 confirm
C[C@H](CO)N1C[C@H](C)[C@@H](CN(C)S(=O)(=O)c2ccc(F)cc2)Oc2ccc(NC(=O)Nc3ccc(C(F)(F)F)cc3)cc2C1=O	26*	9	0	9.0*	1	11*	37*	19*
CCOc1ccc(/C=C2\NCCc3cc(OCC)c(OCC)cc32)cc1OCC	-299	2	-2	-99	nt	nt	nt	nt
O=[N+]([O-])c1ccc(/C=N/N=C/c2ccc([N+](=O)[O-])o2)o1	-2	1	0	1	nt	2	nt	nt
C[C@H](CO)N1C[C@H](C)[C@@H](CN(C)S(=O)(=O)c2cccs2)Oc2ccc(NC(=O)Nc3ccc(C(F)(F)F)cc3)cc2C1=O	29*	11	1	8.7*	-2	23*	40*	23*
CCCCNC(=O)C[C@H]1C[C@@]2(C(=O)OC)C(=C[C@H](C(C)C)O[C@@H]2C2CC2)N(Cc2ccc(Cl)cc2Cl)C1=O	-5	1	0	-11	nt	nt	nt	nt
Cc1ccc(N(C)S(=O)(=O)c2c(C)noc2/C=C/N(C)C)cc1	12	18	0	2	-2	6	nt	nt
Cc1ccc(COc2ccc(Br)cc2/C=N/O)cc1	17	3	0	8.8*	34	-30	34*	17*
CC(=O)c1cccc(-c2ccnc3c2CC(C(=O)Nc2cccc(C(F)(F)F)c2)O3)c1 (centres undefined)	5	2	0	8.9*	nt	nt	14	9
Cn1c(NC(=O)c2ccccc2)cc(=O)n(C)c1=O	-4	-1	0	-2	2	1	nt	nt
COc1ccc(NC(=O)c2cc(-c3cc(Cl)ccc3C)n[nH]2)c(OC)c1	16	6	-1	9.9*	nt	nt	23*	11*
O=C(Nc1cccc(OC(F)(F)F)c1)C1Cc2c(-c3cccc(F)c3)ccnc2O1 (centres undefined)	13	5	0	12*	nt	nt	35*	19*
C=CCN1C(=O)[C@@H](CC(=O)NCc2cccc3ccccc23)[C@]2(C(=O)OCC)CCCCC/C=C/12	8	3	0	11*	nt	nt	8	5
CCOC(=O)c1cccc(NC(=O)CN(C)S(=O)(=O)c2ccco2)c1	0	-2	0	-2	nt	nt	nt	nt
CC(C)NC(=O)N(C)C[C@H]1Oc2ccc(NC(=O)Nc3ccccc3)cc2C(=O)N([C@@H](C)CO)C[C@@H]1C	-4	-4	0	11*	-2	0	2	5
CC(C)(C)C(=O)/C=c1\[nH]c(=O)/c(=C\c2ccc(F)cc2)s1	18	17	1	10*	32	2	3	6
Cc1cc(C(=O)O[C@H]2CCC[C@@]3(C(=O)N(Cc4ccccc4)c4ccccc43)[C@H]2NC(=O)CCc2ccccc2)no1	16	5	0	7	nt	nt	nt	nt
CN(C)/C=N/c1ncnc2c1cnn2-c1ccc(C(F)(F)F)cn1	14	4	0	9.2*	nt	2	-6	2
Cc1cc2c(cc1C)-c1nnnn1C(N1CCC(Cc3ccccc3)CC1)C(=O)N2 (centres undefined)	-5	3	0	-3	nt	nt	nt	nt
Cc1ccc(S(=O)(=O)N2CCN(C(=O)COC(=O)c3ncc(Cl)c(Cl)c3Cl)CC2)c(C)c1	-11	9	1	9.0*	nt	3	8	8.9*
O=C(c1cc(-c2ccccc2)nc2ccccc12)N1CCN(c2ccccc2O)CC1	13	5	0	14*	12	1	29*	19*
Cc1ccc(S(=O)(=O)Nc2cc(Cl)c(O)c3ncccc23)cc1	11	17	5	14*	22	-4	8	17*
O=C(NCC(=O)N1CCN(C(c2ccccc2)c2ccccc2)CC1)c1ccccc1Br	14	0	1	12*	nt	nt	20*	12*
C/C(=N\Nc1ccc(Cl)c(Cl)c1)c1ccc(-n2ccnc2)cc1	2	8	-2	-2	23	6	nt	nt
CCCCCCCCN1C(=O)N2Cc3ccc(C)cc3C2CS1(=O)=O (centres undefined)	-1	-1	1	1	nt	nt	nt	nt
O=C(COC(=O)COc1ccc(Br)cc1)NNC(=O)c1ccccc1	-10	1	0	-5	0	0	nt	nt
SMILES	ADAM10 inh	rCAG RNA binder	proKLK7 act	ADAM17 inh	AHR act	NR3A LBD binder	ADAM10 ctr	ADAM17 confirm
Cc1ccn2c(=O)nc(SCC(=O)NCCc3ccccc3)nc2c1	-19	4	0	-8	-1	4	nt	nt
O=C1NC(=S)SC1=Cc1ccc2c(c1)OCO2	-16	1	0	-2	nt	-12	nt	nt
O=C1N[C@H](Cc2ccccc2)COC(=O)[C@H](Cc2ccc(F)cc2)CC/C=C/C[C@H]1CC(=O)N(CCO)Cc1ccccc1	7	12	1	8.7*	1	-3	21*	11*
CC(C)C(c1nnnn1Cc1ccco1)N1CCN(c2cccc(Cl)c2)CC1 (centres undefined)	20	4	0	14*	9	-27	12	8
CC(C)C[C@H]1COc2cc(N3CCOCC3)ccc2S(=O)(=O)N1	5	5	0	2	nt	nt	nt	nt
OCC1(Cc2cccc(Cl)c2)CCCN(Cc2sc(N3CCCC3)nc2Cl)C1 (centres undefined)	13	-2	1	10*	3	-1	17	9.7*
Cc1cc(Cl)ccc1OCC(=O)OCC(=O)Nc1ccc(F)c([N+](=O)[O-])c1	17	10	0	9.0*	3	26*	43*	18*
Cn1c(SCc2ccc(C(C)(C)C)cc2)nnc1-c1ccco1	5	-1	0	1	nt	nt	nt	nt
Cc1ccc(S(=O)(=O)N(CC(=O)Nc2cccc(N(C)S(C)(=O)=O)c2)c2ccc(Cl)c(Cl)c2)cc1	25*	10	0	13*	-1	7	39*	22*
COc1cc(C(O)c2nc(-c3csc4ccccc34)cs2)ccc1F (centres undefined)	12	4	0	10*	nt	nt	23*	17*
O=C(CSc1nnc(Cc2ccccc2)n1-c1cccc(Cl)c1)NNC(=O)Cc1ccccc1	17	-1	0	15*	1	-1	10	5
COC(=O)C1=C(C)N(Cc2cccc(C(F)(F)F)c2)C(=NCC2CC2)NC1c1ccccc1C(F)(F)F (centres undefined)	-11	3	1	3	nt	nt	nt	nt
Cc1ccccc1N(C)C(=O)Cn1nnc(-c2ccccc2F)n1	6	2	0	4	nt	nt	nt	nt
CC(=O)N1CCCN(S(=O)(=O)c2ccc3c(c2)c(=O)n(C)c(=O)n3C)CC1	5	3	0	2	nt	nt	nt	nt

From PubChem BioAssay
